# Results from publication PMC11574364.
# Tests used:
# Test in all cases: protein domain microarray probed with biotinylated miRNA; Domain array: 20 mM Tris-HCl pH 7.4, 200 mM KCl, 0.2 mM EDTA, 0.05% NP40, 2 ug/ul heparin, overnight 4 C. ORF array: PBS pH 7.0 with RNase inhibitor, 100 ng RNA; high values mean tight binding
# Conditions in all cases: ssRNA
# NOVA2(3) = molecular target: T1, NOVA2(3) (Homo sapiens, UniProt Q9UNW9)
# T1 sequence: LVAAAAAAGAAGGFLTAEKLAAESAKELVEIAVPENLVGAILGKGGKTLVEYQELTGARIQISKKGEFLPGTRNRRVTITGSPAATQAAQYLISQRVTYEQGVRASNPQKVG
# RNPC3(2) = molecular target: T2, RNPC3(2) (Homo sapiens, UniProt Q96LT9)
# T2 sequence: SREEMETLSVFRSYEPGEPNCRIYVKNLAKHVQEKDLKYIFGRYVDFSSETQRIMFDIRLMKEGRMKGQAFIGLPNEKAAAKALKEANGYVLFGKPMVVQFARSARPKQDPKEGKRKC
# RBMXL1 = RBMXL1 (Homo sapiens, UniProt Q96E39)
# RBM38 = molecular target: T3, RBM38 (Homo sapiens, UniProt Q9H0Z9)
# T3 sequence: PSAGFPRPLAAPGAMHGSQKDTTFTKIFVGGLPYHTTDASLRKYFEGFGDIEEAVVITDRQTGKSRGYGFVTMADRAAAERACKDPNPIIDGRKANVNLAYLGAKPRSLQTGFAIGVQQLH
# IGF2BP2(3-4) = IGF2BP2(3-4) (Homo sapiens, UniProt Q9Y6M1)
# STAU1(2) = STAU1(2) (Homo sapiens, UniProt O95793)
# SETD1A = SETD1A (Homo sapiens, UniProt O15047)
# IGF2BP1(3-4) = IGF2BP1(3-4) (Homo sapiens, UniProt Q9NZI8)
# VIGILIN(6-10) = VIGILIN(6-10) (Homo sapiens, UniProt Q00341)
# RBM18 = molecular target: T4, RBM18 (Homo sapiens, UniProt Q96H35)
# T4 sequence: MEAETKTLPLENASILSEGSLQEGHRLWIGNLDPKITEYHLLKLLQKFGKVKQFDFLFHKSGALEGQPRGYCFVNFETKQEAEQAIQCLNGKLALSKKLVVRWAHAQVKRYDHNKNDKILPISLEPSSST
# VIGILIN(6-10), sequence (Q00341 495-900): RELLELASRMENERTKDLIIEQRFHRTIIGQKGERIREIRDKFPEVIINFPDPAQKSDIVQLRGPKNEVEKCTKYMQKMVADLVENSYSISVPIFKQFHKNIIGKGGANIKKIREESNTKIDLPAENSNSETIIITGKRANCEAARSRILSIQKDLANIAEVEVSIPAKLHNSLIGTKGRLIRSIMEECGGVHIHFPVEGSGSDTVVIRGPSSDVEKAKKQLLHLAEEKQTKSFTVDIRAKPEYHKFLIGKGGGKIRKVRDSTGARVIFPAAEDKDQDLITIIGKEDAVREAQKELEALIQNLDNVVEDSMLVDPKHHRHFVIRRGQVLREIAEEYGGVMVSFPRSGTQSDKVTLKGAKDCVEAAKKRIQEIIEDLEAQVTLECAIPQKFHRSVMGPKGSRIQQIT
# IGF2BP2(3-4), sequence (Q9Y6M1 410-599): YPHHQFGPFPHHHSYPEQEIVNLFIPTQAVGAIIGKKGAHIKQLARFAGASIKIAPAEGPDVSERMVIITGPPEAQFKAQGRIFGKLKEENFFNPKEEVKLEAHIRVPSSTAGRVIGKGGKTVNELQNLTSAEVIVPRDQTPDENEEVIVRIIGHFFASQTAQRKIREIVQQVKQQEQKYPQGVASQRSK
# STAU1(2), sequence (O95793 164-271): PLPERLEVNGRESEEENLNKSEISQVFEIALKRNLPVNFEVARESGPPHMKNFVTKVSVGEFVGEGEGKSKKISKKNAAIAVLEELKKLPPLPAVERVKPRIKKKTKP
# RBMXL1, sequence (Q96E39 1-110): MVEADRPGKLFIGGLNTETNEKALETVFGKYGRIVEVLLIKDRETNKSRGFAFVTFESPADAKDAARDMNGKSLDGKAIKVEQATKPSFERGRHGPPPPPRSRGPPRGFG
# IGF2BP1(3-4), sequence (Q9NZI8 388-577): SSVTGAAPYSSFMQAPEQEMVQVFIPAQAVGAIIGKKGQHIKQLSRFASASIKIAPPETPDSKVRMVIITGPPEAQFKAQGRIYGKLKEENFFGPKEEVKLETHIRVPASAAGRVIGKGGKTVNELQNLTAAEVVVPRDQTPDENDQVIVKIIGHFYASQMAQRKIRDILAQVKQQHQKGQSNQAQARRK
# SETD1A, sequence (O15047 60-200): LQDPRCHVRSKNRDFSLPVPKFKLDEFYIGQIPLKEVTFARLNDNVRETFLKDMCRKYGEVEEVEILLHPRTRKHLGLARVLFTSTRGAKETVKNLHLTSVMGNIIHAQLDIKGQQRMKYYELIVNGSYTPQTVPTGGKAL
Sequence,binding signal (NOVA2(3)),binding signal (RNPC3(2)),binding signal (RBMXL1),binding signal (RBM38),binding signal (IGF2BP2(3-4)),binding signal (STAU1(2)),binding signal (SETD1A),binding signal (IGF2BP1(3-4)),binding signal (VIGILIN(6-10)),binding signal (RBM18)
UGAGGUAGUAGGUUGUGUGGUU,271 ± 8.31 fluorescence intensity,301 ± 43.8 fluorescence intensity,981 ± 17.4 fluorescence intensity,1950 ± 73.9 fluorescence intensity,1420 ± 38.2 fluorescence intensity,123 ± 31.3 fluorescence intensity,213 ± 11.9 fluorescence intensity,1118 ± 5.57 fluorescence intensity,498 ± 6.91 fluorescence intensity,312 ± 45.3 fluorescence intensity
AGAGGUAGUAGGUUGCAUAGUU,1853 ± 17.2 fluorescence intensity,168 ± 44.9 fluorescence intensity,1390 ± 47.7 fluorescence intensity,2315 ± 13.9 fluorescence intensity,1780 ± 95.8 fluorescence intensity,52.2 ± 5.35 fluorescence intensity,95.585 ± 0.0212 fluorescence intensity,955 ± 10.5 fluorescence intensity,91.1 ± 6.12 fluorescence intensity,316 ± 12.6 fluorescence intensity
CAGUGCAAUGAUGAAAGGGCAU,508 ± 29.8 fluorescence intensity,138 ± 35.8 fluorescence intensity,1000 ± 56.8 fluorescence intensity,1690 ± 55.6 fluorescence intensity,904 ± 85.6 fluorescence intensity,23.7 ± 6.78 fluorescence intensity,64.7 ± 9.41 fluorescence intensity,436 ± 8.23 fluorescence intensity,43.4 ± 1.94 fluorescence intensity,248.1 ± 1.58 fluorescence intensity
UAGCUUAUCAGACUGAUGUUGA,63.2 ± 4.35 fluorescence intensity,72.3 ± 78 fluorescence intensity,96.9 ± 4.67 fluorescence intensity,1790 ± 23.9 fluorescence intensity,59.8 ± 2.54 fluorescence intensity,–,23.2 ± 2.69 fluorescence intensity,22 ± 1.81 fluorescence intensity,–,72.6 ± 4.62 fluorescence intensity
UGAGGUAGUAGGUUGUAUGGUU,144 ± 61.5 fluorescence intensity,130 ± 69.7 fluorescence intensity,805 ± 10.1 fluorescence intensity,1540 ± 34.6 fluorescence intensity,1720 ± 120 fluorescence intensity,78.8 ± 6.29 fluorescence intensity,99.9 ± 23.9 fluorescence intensity,1615 ± 5.45 fluorescence intensity,270 ± 12.9 fluorescence intensity,291 ± 10.4 fluorescence intensity
UGAGGUAGUAGGUUGUAUAGUU,49.4 ± 3.28 fluorescence intensity,32.3 ± 6.65 fluorescence intensity,300 ± 36.4 fluorescence intensity,631 ± 19.8 fluorescence intensity,412 ± 46 fluorescence intensity,–,36 ± 1.17 fluorescence intensity,262 ± 8.37 fluorescence intensity,26.1 ± 2.47 fluorescence intensity,110 ± 9.81 fluorescence intensity
